Each structure is given as a SMILES string. Inconclusive results are not listed. Calls of active or inactive are those of the source. Rule for the calls, unless noted: active = hit-call score of the fitted dose curve at least 0.9, where 1 is the maximum; inactive = score below 0.9.

Assay [1] can be described thus: CCTE_Harrill_HTTr_Viability_MCF7: CCTE's 6-hour Cell Viability Assessment for the High-Throughput Transcriptomics (HTTr) Platform, in MCF-7 cells cultured in DMEM + 10% fetal bovine serum, Harrill Lab (AID 2284010). A digest of the protocol:
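Eight-point concentration series, six-hour exposure. Propidium iodide exclusion imaged to assess membrane integrity as a cytotoxicity readout; bidirectional fitting was done with DMSO as negative control and activity baseline.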

A short description of assay [2]: CCTE_Harrill_HTTr_Apoptosis_MCF7: CCTE's 6-hour Apoptosis Assessment for the High-Throughput Transcriptomics (HTTr) Platform, in MCF-7 cells cultured in DMEM + 10% fetal bovine serum, Harrill Lab (AID 2284011). A digest of the protocol: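 MCF-7 cells in DMEM + 10% fetal bovine serum were exposed to chemicals for 6 hours over an eight-point dilution series. Caspase-3/7 activation was imaged by high content imaging with CellEvent Caspase 3/7 Green; bidirectional fitting used DMSO as baseline.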

Assay [3] can be described thus: CCTE_Shafer_MEA_acute_spike_number: CCTE's Neural Acute Assay for Total Number of Spikes, Shafer Lab (AID 2284008). The gist of the method:
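Primary rat cortical neurons on 16-electrode MEA wells; on DIV 13 or 15, 40-min baseline then 40-min recording with compound (0.03-40 uM) at 37 C. Spikes detected at 8x rms noise; percent change versus baseline, DMSO as negative control.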

Assay [4] in a line: CCTE_Shafer_MEA_acute_firing_rate_mean: CCTE's Neural Acute Assay for Mean Firing Rate, Shafer Lab (AID 2284009).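 Note: analyzed for loss of signal so actives lower firing rate relative to DMSO.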 A digest of the protocol:
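Spontaneous spiking of primary rat cortical networks, DIV 13/15, 37 C. Compound 0.03-40 uM, n ≥3 wells; 40 min baseline vs 40 min treated. Endpoint fitted in loss-of-signal direction against DMSO.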

Assay [5] in a line: CCTE_Shafer_MEA_acute_burst_number: CCTE's Neural Acute Assay for Single-Electrode Bursts, Shafer Lab (AID 2284013). A digest of the protocol:
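Burst totals were derived with adaptive spike detection (8x rms threshold) on filtered signals from rat cortical cultures; change relative to pre-treatment baseline after 40-min compound exposure (0.03-40 uM) was fitted in the negative direction against DMSO.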

Assay [6] in a line: CCTE_Shafer_MEA_acute_burst_duration_mean: CCTE's Neural Acute Assay for Mean Burst Duration, Shafer Lab (AID 2284014).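 Note: hits are decreases in mean burst duration relative to DMSO controls.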 The gist of the method:
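Acute exposure of mature rat cortical networks (DIV 13 or 15) grown on microelectrode arrays to 0.03-40 uM compound. Mean burst duration compared with the 40-min pre-dose baseline over a 40-min post-dose recording at 37 C.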

The nature of assay [7]: CCTE_Shafer_MEA_acute_per_burst_spike_number_mean: CCTE's Neural Acute Assay for Average Number of Spikes Per Burst, Shafer Lab (AID 2284015).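 Note: hits are decreases in mean spikes per burst versus baseline.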 A digest of the protocol: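 Rat primary cortical neurons on 48-well MEAs (DIV 13 or 15) were treated with 0.03-40 uM compound at 37 C. Mean spikes per burst over 40 min were recorded before and after exposure and expressed as percent change from baseline, relative to DMSO.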

The nature of assay [8]: CCTE_Shafer_MEA_acute_interburst_interval_mean: CCTE's Neural Acute Assay for Mean Interburst Interval, Shafer Lab (AID 2284016).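 Note: percent change of mean interburst interval versus each well's own pre-dose baseline; curves fitted for decrease in interburst interval relative to DMSO.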 A digest of the protocol:
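Rat primary cortical neurons on 48-well MEAs at DIV 13 or 15 were exposed acutely to 0.03-40 uM. Spikes detected at 8x rms noise, 37 C. Mean interburst interval from 40 min recordings expressed as percent change from 40 min pre-treatment baseline.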

The nature of assay [9]: CCTE_Shafer_MEA_acute_burst_percentage_mean: CCTE's Neural Acute Assay for Percentage of Spikes in a Burst, Shafer Lab (AID 2284017). The gist of the method: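 Primary rat cortical neurons on 48-well MEA plates, treated on DIV 13 or 15 at 0.03-40 uM. Spikes detected at 8x rms noise at 37C; percent change from 40-min baseline to 40-min post-dose recording, fitted versus DMSO.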

Assay [10] can be described thus: CCTE_Shafer_MEA_acute_burst_percentage_std: CCTE's Neural Acute Assay for Standard Deviation of Burst Percentage, Shafer Lab (AID 2284018).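 Note: fitted in the negative direction so actives lower burst percentage SD.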 The gist of the method:
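Primary rat cortical neurons on 16-electrode MEA wells were recorded 40 min at baseline (DIV 13 or 15), then 40 min after compound (0.03-40 uM), at 37 C. Well value is SD across electrodes of spikes-in-bursts/total spikes; endpoint is percent change, DMSO-referenced.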

Assay [11] can be described thus: CCTE_Shafer_MEA_acute_per_network_burst_spike_number_mean: CCTE's Neural Acute Assay for Average Number of Spikes in a Network Burst, Shafer Lab (AID 2284019).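 For AC50: curve fitted for loss of signal so actives reduce spikes per network burst.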 The gist of the method:
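Acute exposure of rat primary cortical networks (DIV 13/15) on MEAs; adaptive spike detection at 8x rms noise, 37 C. Percent change in spikes per network burst after 40 min with compound (0.03-40 uM), negative direction vs DMSO.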

Assay [12] in a line: CCTE_Shafer_MEA_acute_per_network_burst_spike_number_std: CCTE's Neural Acute Assay for Standard Deviation of Number of Spikes in a Network Burst, Shafer Lab (AID 2284020).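 Note: fitted for decrease in spike-number SD versus DMSO so actives lower it.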 The gist of the method: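 Acute MEA exposure, rat cortical neurons, 0.03-40 uM. Per-well % change versus own baseline; DMSO as negative control.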
A short description of assay [13]: CCTE_Shafer_MEA_acute_per_network_burst_electrodes_number_mean: CCTE's Neural Acute Assay for Mean Number of Electrodes in a Network Burst, Shafer Lab (AID 2284021).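 Note: curves fitted for decreases only so hits reduce electrodes per burst.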 A digest of the protocol: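 Rat primary cortical neurons on 16-electrode MEA wells were recorded 40 min at baseline on DIV 13 or 15, then 40 min after compound (0.03-40 uM), at 37 C. Value is percent change per well, fitted in loss direction versus DMSO.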

Assay [14] in a line: CCTE_Shafer_MEA_acute_network_burst_percentage: CCTE's Neural Acute Assay for Percentage of Network Bursts, Shafer Lab (AID 2284022).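 Note: curves fitted for loss so actives lower network burst percentage.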 A digest of the protocol: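 Primary rat cortical neurons on 16-electrode MEA wells, treated on DIV 13 or 15 with compound (0.03-40 uM); 40-min baseline and 40-min post-exposure recordings at 37 C. Value is percent change in spikes within network bursts versus baseline, DMSO negative control.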

Assay [15] deals with Nucleoli Translocation, AR (gene 367) (UniProt P10275). Description: UPITT_HCI_U2OS_AR_TIF2_Nucleoli_Antagonist: University of Pittsburgh U2OS Androgen Receptor-Transcriptional Intermediary Factor 2 (AR-TIF2) Antagonism High Content Imaging Assay for Nucleoli Translocation (AID 2283997; active = hit-call score of the fitted dose curve at least 0.9, where 1 is the maximum). The gist of the method: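 An antagonist-mode imaging screen: engineered U2OS (AR-RFP, TIF2-GFP) exposed to 20 uM compound, 0.2% DMSO. Activity reflects nucleolar red fluorescence change relative to DHT baseline.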
Nucleoli Translocation, AR (gene 367), sequence (P10275 whole entry, looked up, the tested form may be a part): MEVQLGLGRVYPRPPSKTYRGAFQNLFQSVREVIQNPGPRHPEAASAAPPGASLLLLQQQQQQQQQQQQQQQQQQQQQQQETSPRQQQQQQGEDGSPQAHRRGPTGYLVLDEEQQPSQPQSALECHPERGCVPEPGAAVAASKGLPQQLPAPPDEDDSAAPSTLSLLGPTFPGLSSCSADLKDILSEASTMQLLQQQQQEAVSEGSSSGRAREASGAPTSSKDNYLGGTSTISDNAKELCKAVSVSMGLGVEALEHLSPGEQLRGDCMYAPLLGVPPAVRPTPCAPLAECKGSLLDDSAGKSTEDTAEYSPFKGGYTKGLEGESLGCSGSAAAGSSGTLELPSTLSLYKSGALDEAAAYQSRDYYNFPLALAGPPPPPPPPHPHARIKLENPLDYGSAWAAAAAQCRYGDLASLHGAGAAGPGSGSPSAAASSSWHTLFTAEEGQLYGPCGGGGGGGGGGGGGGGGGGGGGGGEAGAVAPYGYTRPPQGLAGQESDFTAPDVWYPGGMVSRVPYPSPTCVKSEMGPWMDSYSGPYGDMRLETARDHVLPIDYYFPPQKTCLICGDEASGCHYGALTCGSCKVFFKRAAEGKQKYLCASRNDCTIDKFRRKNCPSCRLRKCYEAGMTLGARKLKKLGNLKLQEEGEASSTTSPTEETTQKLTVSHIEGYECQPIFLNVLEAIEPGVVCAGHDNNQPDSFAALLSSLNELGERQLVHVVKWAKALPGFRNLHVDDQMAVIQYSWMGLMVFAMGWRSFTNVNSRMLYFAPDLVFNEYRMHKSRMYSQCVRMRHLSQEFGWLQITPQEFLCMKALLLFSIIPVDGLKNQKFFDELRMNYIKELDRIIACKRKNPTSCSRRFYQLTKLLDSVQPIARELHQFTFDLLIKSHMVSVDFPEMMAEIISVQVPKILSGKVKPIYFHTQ

In assay [16] the target is Ratio of Nucleoli Translocation and Cytoplasm, AR (gene 367) (UniProt P10275). Description: UPITT_HCI_U2OS_AR_TIF2_Nucleoli_Cytoplasm_Ratio_Agonist: University of Pittsburgh U2OS Androgen Receptor-Transcriptional Intermediary Factor 2 (AR-TIF2) Agonism High Content Imaging Assay for Ratio of Nucleoli Translocation and Cytoplasm (AID 2284000; active = hit-call score of the fitted dose curve at least 0.9, where 1 is the maximum;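 note: hits raise the red nucleolar to cytoplasm ratio above vehicle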). The gist of the method:
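Primary screen at 20 uM final (0.2% DMSO), then triplicate confirmation and dose-response from 0.195 to 50 uM final (0.5% DMSO). Cells: U2OS with AR-RFP and TIF2-GFP. Endpoint is the nucleoli/cytoplasm red-fluorescence ratio, gain-of-signal vs DMSO.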

Assay [17] can be described thus: CCTE_Harrill_HTTr_CellCount_MCF7: CCTE's Cell Proliferation Assessment for the High-Throughput Transcriptomics (HTTr) Platform, Harrill Lab (AID 2284012; active = hit-call score of the fitted dose curve at least 0.9, where 1 is the maximum;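 note: count of Hoechst-stained nuclei per well by high-content imaging in MCF-7 cells; cells exposed to compound for six hours; intended direction is loss of nuclei count meaning fewer cells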). A digest of the protocol:
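For this full-screen endpoint, MCF-7 cultures received eight compound dilutions for six hours. Well nuclei counts from Hoechst imaging were analyzed relative to DMSO.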

The target in assay [18] is Nucleoli Translocation, AR (gene 367) (UniProt P10275). Description: UPITT_HCI_U2OS_AR_TIF2_Nucleoli_Agonist: University of Pittsburgh U2OS Androgen Receptor-Transcriptional Intermediary Factor 2 (AR-TIF2) Agonism High Content Imaging Assay for Nucleoli Translocation (AID 2283998; active = hit-call score of the fitted dose curve at least 0.9, where 1 is the maximum). The gist of the method:
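Cells express human AR fused to red fluorescent protein and TIF2 fused to GFP. Red fluorescence in the nucleolar region was quantified by high-content imaging and fitted as gain-of-signal against a DMSO baseline. Compounds were tested at 0.195 to 50 uM final (0.5% DMSO).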

In assay [19] the target is Ratio of Nucleoli Translocation and Cytoplasm, AR (gene 367) (UniProt P10275). Description: UPITT_HCI_U2OS_AR_TIF2_Nucleoli_Cytoplasm_Ratio_Antagonist: University of Pittsburgh U2OS Androgen Receptor-Transcriptional Intermediary Factor 2 (AR-TIF2) Antagonism High Content Imaging Assay for Ratio of Nucleoli Translocation and Cytoplasm (AID 2283999; active = hit-call score of the fitted dose curve at least 0.9, where 1 is the maximum;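 note: antagonists lower the DHT-driven ratio of nucleolar to cytoplasmic red signal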). The gist of the method:
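This antagonist-mode endpoint tracks AR-RFP localisation, the nucleolus-to-cytoplasm intensity ratio, in TIF2-GFP-coexpressing U2OS cells. DMSO stays at or below 0.5%; testing spans 20 uM single-dose and 0.195–50 uM series, with DHT setting the activity baseline.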

Ratio of Nucleoli Translocation and Cytoplasm, AR (gene 367), sequence (P10275 whole entry, looked up): as the sequence (P10275 whole entry, looked up, the tested form may be a part) above

In the case of `CC1(C)[C@@H]2CC[C@@]1(C)[C@H](O)C2`, the result in assay [1] and in assay [2] was inactive.

In the case of `CCCCCCCCC=O`, the molecule was classed as inactive in [3], in assay [4], in assay [1], in assay [2], in [5] and in assay [6]. Further, the call in assay [7], in assay [8], in assay [9], in [10], in assay [11] and in assay [12] was inactive. For the same molecule, the molecule was called inactive in [13] and in assay [14].

With `CCN(CC)c1ccc(C(=C2C=CC(=[N+](CC)CC)C=C2)c2ccc(S(=O)(=O)O)cc2S(=O)(=O)[O-])cc1`, the molecule was classed as inactive in [15] and in assay [16].

For the molecule `CN(C)C(=N)N=C(N)N`, the call in [3], in [4], in assay [1], in [2], in assay [17] and in assay [5] was inactive. The call in assay [6], in [7], in assay [8], in [9], in assay [10] and in assay [11] was inactive. Also, the call in assay [12], in assay [13] and in assay [14] was inactive.

For the molecule `c1ccc2c(c1)c1cccc3ccc4cccc2c4c31`, the molecule was called inactive in assay [15], in [18], in [19], in [16], in assay [1] and in assay [2]. In assay [17], the call was inactive.

Regarding `CC(C)(COC(=O)c1ccccc1)COC(=O)c1ccccc1`, the molecule was called inactive in [3], in assay [4], in assay [5], in assay [6], in assay [7] and in [8]. The result in [9], in assay [10], in assay [11], in [12], in assay [13] and in [14] was inactive.

Regarding `Cc1cc(C2(c3cc(C)c(O)cc3C)OS(=O)(=O)c3ccccc32)c(C)cc1O`, the outcome in assay [3], in [4], in assay [1], in assay [2], in assay [17] and in assay [6] was inactive. The call in [7], in [8], in assay [9], in assay [10], in assay [12] and in [13] was inactive. For the same molecule, in assay [14], the call was inactive. Also, the AC50 in assay [5] was 0.148 µM (active); in [11], 25.9 µM (active).

For `CC(CN1c2ccccc2Sc2ccccc21)N(C)C` (stereo not drawn), the result in assay [1] and in assay [2] was inactive.

`COc1cc(C=O)ccc1OC(=O)C(C)C`: the outcome in assay [3], in assay [4], in assay [1], in [2], in [17] and in assay [5] was inactive. The call in [6], in assay [7], in assay [8], in [9], in assay [10] and in assay [13] was inactive. Besides, the molecule was classed as inactive in assay [14]. For the same molecule, the AC50 was 3.8 µM (active) in assay [11] and 3.76 µM (active) in assay [12].

For the molecule `O=C(Nc1ccccc1)c1cc([N+](=O)[O-])ccc1Cl`, the result in assay [1] and in assay [2] was inactive.

`C=C[Si](OCC)(OCC)OCC`: the call in [3], in [4], in assay [5], in assay [6], in assay [7] and in assay [8] was inactive. Besides, the molecule was classed as inactive in assay [9], in assay [10], in assay [11], in [12], in [13] and in [14].

A word on the AC50: it is the midpoint of the concentration-response curve, whichever way the signal moves.

Values taken from PubChem BioAssay (EPA / NIEHS).
